Paper PMC7862700, “An all-to-all approach to the identification of sequence-specific readers for epigenetic DNA modifications on cytosine”

Experiments:
Experiment in all cases: DAPPL (digital affinity profiling via proximity ligation, sequencing); 10 mM Tris-HCl pH 7.5, 50 mM NaCl, 1 mM DTT, 4% glycerol, room temperature, 30 min; GST-TFs on glutathione beads, 16-mer random dsDNA library, 0.1% formaldehyde crosslink after washing; high values mean tight binding
FLI1 = target: T1, FLI1 (Homo sapiens, UniProt Q01543 1-452); details: protein: recombinant; tags: N-terminal GST; dsDNA, one strand shown
T1 sequence: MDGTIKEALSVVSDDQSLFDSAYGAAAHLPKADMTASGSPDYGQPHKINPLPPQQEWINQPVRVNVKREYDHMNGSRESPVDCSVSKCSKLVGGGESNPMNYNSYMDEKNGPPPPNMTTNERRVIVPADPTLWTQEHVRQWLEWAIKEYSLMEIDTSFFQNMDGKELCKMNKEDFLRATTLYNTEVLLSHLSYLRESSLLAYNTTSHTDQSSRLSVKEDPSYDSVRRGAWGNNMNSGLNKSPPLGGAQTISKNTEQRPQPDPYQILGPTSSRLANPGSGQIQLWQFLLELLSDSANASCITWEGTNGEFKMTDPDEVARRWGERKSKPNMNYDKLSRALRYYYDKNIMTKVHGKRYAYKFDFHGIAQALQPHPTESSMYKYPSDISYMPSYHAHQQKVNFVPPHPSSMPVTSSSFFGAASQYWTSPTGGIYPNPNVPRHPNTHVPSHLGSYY
Outline: (§1)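 Binding signal is defined as a hexamer's read frequency for one factor over its frequency for the tag-only sample. To obtain reads, GST-fused human transcription factors were expressed in yeast, captured on glutathione beads, barcoded with DNA and pooled with that sample. Pools met 200 nmole of a 16-mer random double-stranded DNA library in Tris/NaCl/DTT/glycerol buffer for 30 min at room temperature before washing, 0.1% formaldehyde crosslinking, proximity ligation (BsaI/T4 ligase, 1 h, 37 °C), PCR and Illumina NextSeq500 sequencing.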

ELK1 = target: T2, ELK1 (Homo sapiens, UniProt P19419 1-428); details: protein: recombinant; tags: N-terminal GST; dsDNA, one strand shown
T2 sequence: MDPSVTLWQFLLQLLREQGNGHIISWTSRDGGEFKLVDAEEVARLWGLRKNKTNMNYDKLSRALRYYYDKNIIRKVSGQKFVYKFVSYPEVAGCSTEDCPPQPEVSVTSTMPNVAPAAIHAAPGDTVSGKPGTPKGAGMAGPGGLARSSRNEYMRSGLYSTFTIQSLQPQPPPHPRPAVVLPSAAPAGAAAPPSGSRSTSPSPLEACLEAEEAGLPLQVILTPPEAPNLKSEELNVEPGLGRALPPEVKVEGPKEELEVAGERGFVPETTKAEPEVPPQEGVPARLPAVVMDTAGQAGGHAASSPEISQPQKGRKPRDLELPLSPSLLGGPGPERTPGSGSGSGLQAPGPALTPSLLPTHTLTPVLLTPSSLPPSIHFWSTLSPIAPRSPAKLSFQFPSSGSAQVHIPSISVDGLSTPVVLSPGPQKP
Outline: as §1

GABPA = target: T3, GABPA (Homo sapiens, UniProt Q06546 1-454); details: protein: recombinant; tags: N-terminal GST; dsDNA, one strand shown
T3 sequence: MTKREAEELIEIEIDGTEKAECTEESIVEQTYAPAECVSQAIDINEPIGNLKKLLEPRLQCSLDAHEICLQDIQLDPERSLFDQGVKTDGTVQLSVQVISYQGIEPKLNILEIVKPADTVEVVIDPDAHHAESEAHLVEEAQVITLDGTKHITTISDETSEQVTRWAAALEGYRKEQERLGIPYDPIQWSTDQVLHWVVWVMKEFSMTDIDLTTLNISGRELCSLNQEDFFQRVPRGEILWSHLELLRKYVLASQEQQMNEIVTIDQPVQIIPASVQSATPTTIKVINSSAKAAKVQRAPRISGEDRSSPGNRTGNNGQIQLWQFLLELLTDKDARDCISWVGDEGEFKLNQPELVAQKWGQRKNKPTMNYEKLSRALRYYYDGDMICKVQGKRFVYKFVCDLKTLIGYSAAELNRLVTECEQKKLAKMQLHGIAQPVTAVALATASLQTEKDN
Outline: as §1

ERG = target: T4, ERG (Homo sapiens, UniProt P11308 1-479); details: protein: recombinant; tags: N-terminal GST; dsDNA, one strand shown
T4 sequence: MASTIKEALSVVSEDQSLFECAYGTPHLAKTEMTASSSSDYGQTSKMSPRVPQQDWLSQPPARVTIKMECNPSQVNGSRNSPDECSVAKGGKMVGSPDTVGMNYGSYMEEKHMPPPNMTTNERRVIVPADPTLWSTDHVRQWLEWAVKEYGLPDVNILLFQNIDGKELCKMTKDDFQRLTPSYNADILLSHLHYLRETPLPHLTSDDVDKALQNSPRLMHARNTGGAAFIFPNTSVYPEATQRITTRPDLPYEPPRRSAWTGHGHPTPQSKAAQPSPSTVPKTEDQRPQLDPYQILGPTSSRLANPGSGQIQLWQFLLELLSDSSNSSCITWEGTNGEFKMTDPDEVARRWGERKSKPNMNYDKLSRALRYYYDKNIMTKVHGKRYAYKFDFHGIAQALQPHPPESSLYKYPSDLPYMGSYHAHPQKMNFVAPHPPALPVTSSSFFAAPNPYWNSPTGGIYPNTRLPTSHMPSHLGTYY
Outline: as §1

ELF1 = ELF1 (Homo sapiens, UniProt P32519 1-619); details: protein: recombinant; tags: N-terminal GST; dsDNA, one strand shown
ELF1, sequence (P32519 whole entry): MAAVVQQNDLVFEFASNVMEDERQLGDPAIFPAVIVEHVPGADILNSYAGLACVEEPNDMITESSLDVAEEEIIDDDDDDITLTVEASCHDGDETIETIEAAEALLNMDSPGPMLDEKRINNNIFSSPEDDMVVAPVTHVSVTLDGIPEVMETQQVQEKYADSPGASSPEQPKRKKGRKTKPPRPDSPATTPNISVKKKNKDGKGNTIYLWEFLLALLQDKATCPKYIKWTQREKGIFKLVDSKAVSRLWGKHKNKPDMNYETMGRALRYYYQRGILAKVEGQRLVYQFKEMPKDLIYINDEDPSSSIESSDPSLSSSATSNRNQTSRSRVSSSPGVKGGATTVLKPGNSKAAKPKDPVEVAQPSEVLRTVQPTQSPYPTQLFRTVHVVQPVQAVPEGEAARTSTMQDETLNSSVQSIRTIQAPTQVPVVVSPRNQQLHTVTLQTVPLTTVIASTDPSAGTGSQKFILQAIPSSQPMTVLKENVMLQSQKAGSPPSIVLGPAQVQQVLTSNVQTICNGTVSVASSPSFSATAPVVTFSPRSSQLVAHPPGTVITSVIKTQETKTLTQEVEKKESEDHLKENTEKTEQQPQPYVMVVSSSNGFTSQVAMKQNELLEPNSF
Outline: as §1

EHF = target: T5, EHF (Homo sapiens, UniProt Q9NZC4 1-300); details: protein: recombinant; tags: N-terminal GST; dsDNA, one strand shown
T5 sequence: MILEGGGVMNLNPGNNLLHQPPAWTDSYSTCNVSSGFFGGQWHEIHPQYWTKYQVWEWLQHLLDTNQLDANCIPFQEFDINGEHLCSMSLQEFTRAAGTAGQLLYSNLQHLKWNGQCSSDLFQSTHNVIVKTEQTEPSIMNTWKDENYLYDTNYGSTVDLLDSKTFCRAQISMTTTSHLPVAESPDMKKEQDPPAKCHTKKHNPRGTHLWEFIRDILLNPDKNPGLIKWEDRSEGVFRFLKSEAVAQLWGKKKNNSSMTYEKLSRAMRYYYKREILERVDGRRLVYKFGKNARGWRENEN
Outline: as §1

SPI1 = SPI1 (Homo sapiens, UniProt P17947 1-270); details: protein: recombinant; tags: N-terminal GST; dsDNA, one strand shown
Outline: as §1

SPIB = SPIB (Homo sapiens, UniProt Q01892 1-262); details: protein: recombinant; tags: N-terminal GST; dsDNA, one strand shown
SPIB, sequence (Q01892 whole entry): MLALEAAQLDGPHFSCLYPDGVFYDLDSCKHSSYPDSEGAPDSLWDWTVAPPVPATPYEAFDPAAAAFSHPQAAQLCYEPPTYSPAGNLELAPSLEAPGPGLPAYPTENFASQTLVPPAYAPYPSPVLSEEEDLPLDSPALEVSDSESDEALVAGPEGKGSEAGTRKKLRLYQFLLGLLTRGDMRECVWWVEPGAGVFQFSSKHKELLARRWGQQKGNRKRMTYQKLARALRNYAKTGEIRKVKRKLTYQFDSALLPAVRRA
Outline: as §1

ELK3 = target: T6, ELK3 (Homo sapiens, UniProt P41970 1-407); details: protein: recombinant; tags: N-terminal GST; dsDNA, one strand shown
T6 sequence: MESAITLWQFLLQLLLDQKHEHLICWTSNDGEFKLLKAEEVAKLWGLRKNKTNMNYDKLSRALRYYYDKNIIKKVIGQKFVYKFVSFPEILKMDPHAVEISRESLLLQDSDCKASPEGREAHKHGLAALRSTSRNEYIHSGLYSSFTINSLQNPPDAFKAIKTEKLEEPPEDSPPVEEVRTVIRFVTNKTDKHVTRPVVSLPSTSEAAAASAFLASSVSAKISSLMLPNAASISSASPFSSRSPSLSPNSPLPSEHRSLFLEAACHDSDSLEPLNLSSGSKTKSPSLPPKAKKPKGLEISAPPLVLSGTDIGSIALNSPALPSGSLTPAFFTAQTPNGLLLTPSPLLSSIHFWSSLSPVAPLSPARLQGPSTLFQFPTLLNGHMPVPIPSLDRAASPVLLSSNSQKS
Outline: as §1

FEV = target: T7, FEV (Homo sapiens, UniProt Q99581 1-238); details: protein: recombinant; tags: N-terminal GST; dsDNA, one strand shown
T7 sequence: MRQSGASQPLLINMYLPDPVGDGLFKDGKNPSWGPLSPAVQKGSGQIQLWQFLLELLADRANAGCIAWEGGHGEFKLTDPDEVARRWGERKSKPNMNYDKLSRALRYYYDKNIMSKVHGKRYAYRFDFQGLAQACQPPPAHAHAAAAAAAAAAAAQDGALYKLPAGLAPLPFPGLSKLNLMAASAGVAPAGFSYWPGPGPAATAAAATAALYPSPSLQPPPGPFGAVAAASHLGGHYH
Outline: as §1

ETV5 = ETV5 (Homo sapiens, UniProt P41161 1-510); details: protein: recombinant; tags: N-terminal GST; dsDNA, one strand shown
ETV5, sequence (P41161 whole entry): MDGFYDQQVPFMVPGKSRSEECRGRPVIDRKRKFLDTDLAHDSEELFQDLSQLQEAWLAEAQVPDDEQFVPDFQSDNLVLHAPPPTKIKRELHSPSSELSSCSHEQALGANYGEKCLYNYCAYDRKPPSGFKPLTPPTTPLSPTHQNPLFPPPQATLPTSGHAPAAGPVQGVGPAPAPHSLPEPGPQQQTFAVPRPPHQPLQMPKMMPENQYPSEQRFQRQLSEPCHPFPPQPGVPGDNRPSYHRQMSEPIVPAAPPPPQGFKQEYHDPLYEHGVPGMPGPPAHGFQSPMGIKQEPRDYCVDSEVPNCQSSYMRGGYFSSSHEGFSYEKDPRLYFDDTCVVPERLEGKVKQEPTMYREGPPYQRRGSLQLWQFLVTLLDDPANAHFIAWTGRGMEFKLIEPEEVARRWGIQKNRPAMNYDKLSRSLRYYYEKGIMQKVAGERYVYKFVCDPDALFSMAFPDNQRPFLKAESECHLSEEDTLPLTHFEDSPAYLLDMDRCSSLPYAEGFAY
Outline: as §1

HSF1 = HSF1 (Homo sapiens, UniProt Q00613 1-529); details: protein: recombinant; tags: N-terminal GST; chain copies: 3; dsDNA, one strand shown
HSF1, sequence (Q00613 whole entry): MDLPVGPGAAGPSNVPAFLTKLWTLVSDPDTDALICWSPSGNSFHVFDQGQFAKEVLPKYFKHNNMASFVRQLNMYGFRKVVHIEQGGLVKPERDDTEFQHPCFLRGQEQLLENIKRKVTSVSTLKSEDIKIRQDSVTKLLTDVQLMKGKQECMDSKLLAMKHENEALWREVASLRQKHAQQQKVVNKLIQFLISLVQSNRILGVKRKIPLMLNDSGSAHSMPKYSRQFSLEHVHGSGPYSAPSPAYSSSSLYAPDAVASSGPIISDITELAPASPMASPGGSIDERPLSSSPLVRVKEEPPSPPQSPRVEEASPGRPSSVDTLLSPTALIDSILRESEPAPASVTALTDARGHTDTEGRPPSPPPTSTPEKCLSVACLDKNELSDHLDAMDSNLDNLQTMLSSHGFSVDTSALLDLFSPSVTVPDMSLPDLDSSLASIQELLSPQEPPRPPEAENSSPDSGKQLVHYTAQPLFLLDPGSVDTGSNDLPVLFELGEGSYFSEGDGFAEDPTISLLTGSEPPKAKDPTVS
Outline: as §1

SPIC = target: T8, SPIC (Homo sapiens, UniProt Q8N5J4 1-248); details: protein: recombinant; tags: N-terminal GST; dsDNA, one strand shown
T8 sequence: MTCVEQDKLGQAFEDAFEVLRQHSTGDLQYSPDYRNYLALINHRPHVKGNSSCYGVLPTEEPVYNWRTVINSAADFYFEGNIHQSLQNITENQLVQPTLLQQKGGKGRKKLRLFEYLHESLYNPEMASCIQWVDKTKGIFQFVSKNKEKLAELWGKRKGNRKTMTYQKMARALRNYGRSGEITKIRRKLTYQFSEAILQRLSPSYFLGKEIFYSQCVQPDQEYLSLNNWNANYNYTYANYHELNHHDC
Outline: as §1

ELF4 = ELF4 (Homo sapiens, UniProt Q99607 1-663); details: protein: recombinant; tags: N-terminal GST; dsDNA, one strand shown
ELF4, sequence (Q99607 whole entry): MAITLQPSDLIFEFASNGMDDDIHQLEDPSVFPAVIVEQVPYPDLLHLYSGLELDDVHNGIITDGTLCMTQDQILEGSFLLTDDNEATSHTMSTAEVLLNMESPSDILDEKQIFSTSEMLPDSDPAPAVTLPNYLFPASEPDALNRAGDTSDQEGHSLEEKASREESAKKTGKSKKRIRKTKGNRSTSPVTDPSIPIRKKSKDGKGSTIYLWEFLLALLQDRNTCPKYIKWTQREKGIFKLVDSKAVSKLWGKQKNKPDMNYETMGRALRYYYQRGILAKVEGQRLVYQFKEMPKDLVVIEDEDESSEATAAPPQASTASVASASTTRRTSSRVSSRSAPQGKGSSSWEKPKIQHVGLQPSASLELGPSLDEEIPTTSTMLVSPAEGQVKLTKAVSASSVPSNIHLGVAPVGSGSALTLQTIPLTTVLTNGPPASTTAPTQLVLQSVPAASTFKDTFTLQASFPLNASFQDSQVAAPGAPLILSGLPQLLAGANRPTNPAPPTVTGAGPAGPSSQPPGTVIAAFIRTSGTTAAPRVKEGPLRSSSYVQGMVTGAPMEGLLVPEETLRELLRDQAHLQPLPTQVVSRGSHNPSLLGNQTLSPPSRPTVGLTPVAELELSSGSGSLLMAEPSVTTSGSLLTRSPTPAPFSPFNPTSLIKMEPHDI
Outline: as §1

ELK4 = target: T9, ELK4 (Homo sapiens, UniProt P28324-2 1-405); details: protein: recombinant; tags: N-terminal GST; dsDNA, one strand shown
T9 sequence: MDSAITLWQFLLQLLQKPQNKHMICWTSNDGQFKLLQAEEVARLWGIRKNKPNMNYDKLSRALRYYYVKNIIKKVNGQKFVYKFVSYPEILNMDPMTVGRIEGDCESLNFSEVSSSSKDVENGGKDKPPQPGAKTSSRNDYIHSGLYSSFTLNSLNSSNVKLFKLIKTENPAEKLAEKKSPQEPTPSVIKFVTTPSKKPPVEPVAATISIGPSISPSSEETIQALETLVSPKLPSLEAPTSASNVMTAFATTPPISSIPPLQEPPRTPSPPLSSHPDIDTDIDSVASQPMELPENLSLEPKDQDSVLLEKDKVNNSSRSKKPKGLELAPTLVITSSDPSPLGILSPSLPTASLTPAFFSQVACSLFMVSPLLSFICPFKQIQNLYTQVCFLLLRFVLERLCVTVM
Outline: as §1

ETV2 = target: T10, ETV2 (Homo sapiens, UniProt O00321 1-342); details: protein: recombinant; tags: N-terminal GST; dsDNA, one strand shown
T10 sequence: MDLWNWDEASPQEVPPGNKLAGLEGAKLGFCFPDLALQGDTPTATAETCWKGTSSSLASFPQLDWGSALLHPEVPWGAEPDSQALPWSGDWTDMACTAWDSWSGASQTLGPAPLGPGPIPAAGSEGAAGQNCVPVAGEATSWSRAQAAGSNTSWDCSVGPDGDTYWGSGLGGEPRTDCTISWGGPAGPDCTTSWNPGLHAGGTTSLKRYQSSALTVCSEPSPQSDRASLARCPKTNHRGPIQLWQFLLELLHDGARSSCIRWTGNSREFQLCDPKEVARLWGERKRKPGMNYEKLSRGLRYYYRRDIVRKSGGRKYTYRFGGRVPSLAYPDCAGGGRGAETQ
Outline: as §1

ELF3 = target: T11, ELF3 (Homo sapiens, UniProt P78545 1-371); details: protein: recombinant; tags: N-terminal GST; dsDNA, one strand shown
T11 sequence: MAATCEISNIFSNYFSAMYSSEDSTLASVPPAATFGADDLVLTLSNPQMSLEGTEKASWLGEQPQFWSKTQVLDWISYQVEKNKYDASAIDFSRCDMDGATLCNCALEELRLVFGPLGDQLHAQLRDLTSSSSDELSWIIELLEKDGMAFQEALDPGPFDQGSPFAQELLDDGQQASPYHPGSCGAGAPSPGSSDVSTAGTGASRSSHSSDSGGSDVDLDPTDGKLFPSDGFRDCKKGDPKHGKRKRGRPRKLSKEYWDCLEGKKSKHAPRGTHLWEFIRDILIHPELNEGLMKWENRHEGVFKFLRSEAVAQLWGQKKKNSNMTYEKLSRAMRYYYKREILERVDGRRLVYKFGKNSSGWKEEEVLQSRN
Outline: as §1

CRX = CRX (Homo sapiens, UniProt O43186 1-299); details: protein: recombinant; tags: N-terminal GST; dsDNA, one strand shown
CRX, sequence (O43186 whole entry): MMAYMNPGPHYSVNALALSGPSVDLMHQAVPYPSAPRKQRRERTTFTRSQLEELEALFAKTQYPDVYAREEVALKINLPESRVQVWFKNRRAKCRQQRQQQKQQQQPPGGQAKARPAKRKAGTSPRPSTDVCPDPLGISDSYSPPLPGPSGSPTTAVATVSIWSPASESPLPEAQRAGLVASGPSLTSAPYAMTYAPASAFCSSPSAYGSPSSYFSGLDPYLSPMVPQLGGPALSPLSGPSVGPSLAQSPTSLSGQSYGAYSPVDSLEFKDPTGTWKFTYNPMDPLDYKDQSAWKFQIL
Outline: as §1

ETV1 = ETV1 (Homo sapiens, UniProt P50549 1-477); details: protein: recombinant; tags: N-terminal GST; dsDNA, one strand shown
ETV1, sequence (P50549 whole entry): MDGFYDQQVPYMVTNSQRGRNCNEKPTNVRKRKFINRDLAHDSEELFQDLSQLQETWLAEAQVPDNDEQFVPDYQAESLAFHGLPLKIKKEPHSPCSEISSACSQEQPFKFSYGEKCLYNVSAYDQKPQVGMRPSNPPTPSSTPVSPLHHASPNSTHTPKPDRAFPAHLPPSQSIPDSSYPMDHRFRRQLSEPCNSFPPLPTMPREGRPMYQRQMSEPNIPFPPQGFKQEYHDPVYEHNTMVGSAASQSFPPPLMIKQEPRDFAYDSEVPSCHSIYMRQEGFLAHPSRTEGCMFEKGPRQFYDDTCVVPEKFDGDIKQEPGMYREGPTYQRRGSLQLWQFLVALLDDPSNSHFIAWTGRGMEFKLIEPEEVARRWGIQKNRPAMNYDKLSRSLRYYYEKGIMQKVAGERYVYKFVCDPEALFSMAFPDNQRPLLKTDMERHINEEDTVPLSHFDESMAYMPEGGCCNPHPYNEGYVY
Outline: as §1

## AAGAAA
FLI1
  binding signal: 1.08 fold enrichment (6-mer frequency, TF over GST control)
ELK1
  binding signal: 1.14 fold enrichment (6-mer frequency, TF over GST control)
GABPA
  binding signal: 1.25 fold enrichment (6-mer frequency, TF over GST control)
ERG
  binding signal: 1.2 fold enrichment (6-mer frequency, TF over GST control)
ELF1
  binding signal: 1.15 fold enrichment (6-mer frequency, TF over GST control)
EHF
  binding signal: 1.18 fold enrichment (6-mer frequency, TF over GST control)
SPI1
  binding signal: 1.22 fold enrichment (6-mer frequency, TF over GST control)
SPIB
  binding signal: 1.1 fold enrichment (6-mer frequency, TF over GST control)
ELK3
  binding signal: 1.22 fold enrichment (6-mer frequency, TF over GST control)
FEV
  binding signal: 1.15 fold enrichment (6-mer frequency, TF over GST control)
ETV5
  binding signal: 1.19 fold enrichment (6-mer frequency, TF over GST control)
HSF1
  binding signal: 1.75 fold enrichment (6-mer frequency, TF over GST control)
SPIC
  binding signal: 1.19 fold enrichment (6-mer frequency, TF over GST control)
ELF4
  binding signal: 1.19 fold enrichment (6-mer frequency, TF over GST control)
ELK4
  binding signal: 1.18 fold enrichment (6-mer frequency, TF over GST control)
ETV2
  binding signal: 1.18 fold enrichment (6-mer frequency, TF over GST control)
ELF3
  binding signal: 1.23 fold enrichment (6-mer frequency, TF over GST control)
CRX
  binding signal: 1.29 fold enrichment (6-mer frequency, TF over GST control)
ETV1
  binding signal: 1.2 fold enrichment (6-mer frequency, TF over GST control)
